Assay outcomes deposited in PubChem by National Center for Advancing Translational Sciences (NCATS).
Only some compounds are listed: those with a hit (about 7.5% of all), similar ones and a draw of the others.
B2AR arrestin – qHTS assay of beta-arrestin-biased ligands of beta2-adrenergic receptor. beta-arrestin recruitment to beta2AR, cell-based reporter. Potency, µM (titrated, usually from 46.1 µM), inactives show at the top dose activation, most hits filed as activators. actives 0.02% (n = 330,000);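 further: potency means the concentration at half of the fitted maximal effect; 0% = DMSO controls and full agonism = EC100 isoproterenol or metaproterenol; nearly all actives have a fitted effect of over 65% in size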
ELG1 repair inh – qHTS screen for small molecules that inhibit ELG1-dependent DNA repair in human embryonic kidney (HEK293T) cells expressing luciferase-tagged ELG1. AID 504467, 2011. HEK293T ELG1-luciferase reporter, luminescence, 16 h; DNA damage induced by 5-fluorouridine. Potency, µM (top dose mostly 46.1 µM), for the others: top-dose activity change, negative = inhibition, hits mostly inhibitors. actives 2.3% (n = 330,000); further: potency means the concentration at half of the fitted maximal effect; nearly all actives have a fitted effect of over 55% in size
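Cells (2,000 per well) received 5-fluorouridine plus test compound or DMSO and were incubated 16 hr at 37 °C, 5% CO2. Luciferase activity was read by luminescence 30 min after ONE-Glo addition; signal suppression marked inhibition of damage-induced ELG1 function.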
VP16 counter – VP16 counterscreen qHTS for inhibitors of ROR gamma transcriptional activity. AID 2546, 2010. Drosophila S2 Gal4-VP16 UAS-luciferase, luminescence, 20 h. actives 3.5% (n = 310,000). Potency, µM (series often up to 53.6 µM), for the others: at the top dose activity, negative = inhibition, most hits filed as inhibitors;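 further: Gal4-VP16 expression switched on by copper sulfate through the metallothionein promoter; potency means the concentration at half of the fitted maximal effect; nearly all actives have a fitted effect of over 50% in size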
RORg inh – qHTS for inhibitors of ROR gamma transcriptional activity; Potency, µM (top dose mostly 53.6 µM), inactives show top-dose activity change, negative = inhibition, usual class: inhibitors; actives 5.4% (n = 310,000); Nuclear receptor ROR-gamma (Mus musculus), P51450; Drosophila S2 Gal4-RORgamma UAS-luciferase reporter, 20 h; further: potency means the concentration at half of the fitted maximal effect; nearly all actives have a fitted effect of over 60% in size
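Schneider cells (Drosophila), stable Gal4 DBD–ROR gamma + UAS-luc; 1 hr cmpd preincubation; Cu2+ induction 700 uM final; 20 hr ambient; luminescence.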
TSHR antagonist – Antagonists of the Thyroid Stimulating Hormone Receptor: HTS campaign | TSHR-expressing cells, TSH-stimulated cAMP HTRF, 2 h; stronger effect = lower value | activity change, negative = inhibition, % at 11.5 µM | AID 504810, 2011 | Thyrotropin receptor (Homo sapiens), P16473 | actives 0.2% (n = 330,000);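 active means activity change below a set negative limit, meaning inhibition stronger than a set level, cut at about -70% in these data; inconclusive means activity change between two set negative limits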
Target sequence (P16473 whole entry, looked up): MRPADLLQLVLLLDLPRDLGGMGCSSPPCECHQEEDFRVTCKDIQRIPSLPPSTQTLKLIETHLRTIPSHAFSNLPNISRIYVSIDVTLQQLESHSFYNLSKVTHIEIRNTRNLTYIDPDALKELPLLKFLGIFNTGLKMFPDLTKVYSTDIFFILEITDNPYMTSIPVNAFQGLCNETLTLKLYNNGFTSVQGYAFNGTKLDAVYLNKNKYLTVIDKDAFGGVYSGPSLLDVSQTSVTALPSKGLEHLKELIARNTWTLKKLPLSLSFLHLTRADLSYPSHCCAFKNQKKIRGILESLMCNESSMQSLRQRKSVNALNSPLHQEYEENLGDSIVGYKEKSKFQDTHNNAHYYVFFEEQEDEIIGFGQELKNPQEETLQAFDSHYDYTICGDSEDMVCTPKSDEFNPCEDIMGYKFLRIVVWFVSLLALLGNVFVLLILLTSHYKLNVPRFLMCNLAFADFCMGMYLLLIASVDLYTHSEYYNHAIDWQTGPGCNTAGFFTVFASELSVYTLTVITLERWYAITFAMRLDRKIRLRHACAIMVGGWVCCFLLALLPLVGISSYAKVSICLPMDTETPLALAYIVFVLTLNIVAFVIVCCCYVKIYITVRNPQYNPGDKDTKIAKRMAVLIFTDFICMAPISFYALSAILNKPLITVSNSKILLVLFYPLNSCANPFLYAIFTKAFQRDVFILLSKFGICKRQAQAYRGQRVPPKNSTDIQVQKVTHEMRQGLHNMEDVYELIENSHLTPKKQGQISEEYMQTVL
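Competitive HTRF cAMP read-out (cryptate anti-cAMP antibody, cAMP-d2; 30 min, room temperature) in freshly harvested TSHR cells. Compounds added before TSH at EC80 (4nM final), followed by 2 hours' incubation at 37 deg C.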
An asterisk follows results filed as active. Unless noted, the call rests on the fitted dose curve; in most records, active means well fitted curve in the direction sought with a large enough effect; inconclusive means small, poorly fitted or top-dose-only effect, or another doubt; inactive means no such curve, though single readings can be large; an effect the other way counts as inactive or inconclusive. Unless noted, on the % scale 0 is the no-effect control and ±100 the full control effect.

For C/C(=N\NC(=O)c1nnn(-c2nonc2N)c1-c1ccc2c(c1)OCO2)c1ccc(C)cc1 the results were B2AR arrestin 0%, ELG1 repair inh 0%, VP16 counter -11%, RORg inh 8% and TSHR antagonist -9.
O=C1Nc2ccc(Br)cc2/C1=C/C(=O)c1ccc2c(c1)OCO2 was read as B2AR arrestin -1%, ELG1 repair inh 0%, VP16 counter inconclusive, RORg inh 11µM* and TSHR antagonist -18.
For COC(=O)c1sc2ccccc2c1-n1cccc1C(=O)C(=O)Nc1ccc(F)cc1 the results were B2AR arrestin 0%, ELG1 repair inh 15µM*, VP16 counter -25%, RORg inh 19% and TSHR antagonist 19.
For COc1ccc(CC(=O)Nc2nc(-c3ccccc3)c(C(C)=O)s2)cc1OC the results were B2AR arrestin 0%, ELG1 repair inh 18µM*, VP16 counter -9%, RORg inh -9% and TSHR antagonist -21.
`N#CCCN(Cc1ccccc1)C(=S)NC(=O)c1ccccc1` gave B2AR arrestin 0%, ELG1 repair inh inconclusive, VP16 counter 0.71µM*, RORg inh 0.35µM* and TSHR antagonist -4.
COc1cccc(NC(=S)N(CCCN2CCOCC2)Cc2cn(C)c3ccccc23)c1 was read as B2AR arrestin 1%, ELG1 repair inh inconclusive, VP16 counter inconclusive, RORg inh 18µM* and TSHR antagonist 0.
For COc1ccc(-c2csc3ncnc(NCCCO)c23)cc1 the results were B2AR arrestin 0%, ELG1 repair inh 4.6µM*, VP16 counter -9%, RORg inh 41% and TSHR antagonist -13.
For O=C(O)CSc1cccc[n+]1[O-] the results were VP16 counter 10% and RORg inh -14%.
Screening CSc1ncccc1C(=O)NC1CCCc2c1cnn2-c1ccc(C)c(C)c1 (centres undefined) returned B2AR arrestin 0%, ELG1 repair inh inconclusive, VP16 counter inconclusive, RORg inh inconclusive and TSHR antagonist -16.
For CC(=O)Nc1cccc(C(=O)NC2CCCc3c2cnn3-c2ccccc2F)c1 (centres undefined) the results were B2AR arrestin 0%, ELG1 repair inh -4%, VP16 counter 0%, RORg inh 4% and TSHR antagonist -8.
Screening CC(C)(C)c1cn(-c2ccc(F)cc2)c(=S)[nH]1 returned B2AR arrestin 0%, ELG1 repair inh 1%, VP16 counter 10µM*, RORg inh 8.9µM* and TSHR antagonist -6.
`CC1(C)SC2C(N3C(=O)C(c4ccccc4)NC3(C)C)C(=O)N2C1C(=O)O` (centres undefined) gave VP16 counter -8% and RORg inh 7%.
Screening COc1ccc(C2CC(c3ccccc3)=NN2C(=O)COC(=O)c2cccc(O)c2)cc1 (centres undefined) returned B2AR arrestin 10%, ELG1 repair inh 16µM* and TSHR antagonist 2.
For Cc1ccc(NC(=O)Cc2c[nH]c3ccccc23)cc1S(=O)(=O)N1CCCCCC1 the results were B2AR arrestin 0%, ELG1 repair inh 21µM*, VP16 counter -8%, RORg inh inconclusive and TSHR antagonist -26.
Screening O=C(c1cc(-c2ccc(Cl)cc2)n(-c2ccc(Cl)c(Cl)c2)n1)N1CCOCC1 returned B2AR arrestin 0%, ELG1 repair inh inconclusive, VP16 counter inconclusive, RORg inh 2.2µM* and TSHR antagonist 3.
For CC1=NN(C(=O)CSCc2ccccc2)C(O)(c2ccc(Cl)cc2)C1 (centres undefined) the results were B2AR arrestin 5%, ELG1 repair inh -13%, VP16 counter inconclusive, RORg inh 10µM* and TSHR antagonist -4.
`O=C1C(=O)c2ccccc2C(O)=C1c1ccccc1F` gave B2AR arrestin 0%, ELG1 repair inh -12%, VP16 counter 1.3µM*, RORg inh -19% and TSHR antagonist -23.
Screening O=C(Nc1ccc(F)c(F)c1)c1ccc(F)c(S(=O)(=O)N2CCC3(CC2)OCCO3)c1 returned B2AR arrestin 0%, ELG1 repair inh 7.3µM*, VP16 counter inconclusive, RORg inh 23% and TSHR antagonist -28.
